Records with an inconclusive call do not appear. Active and inactive are the calls of the source. Calls come from the whole dose curve; as a rule, active = well fitted curve in the direction sought with a large enough effect in the repeat runs; inconclusive = weak or mixed curves; inactive = no such curve, though single readings can be large; an effect the other way counts as inactive or inconclusive.
What was measured:
[1] = qHTS RealTime-Glo MT Cell Viability Assay in HEK293 cells - 16 hour (AID 1224872); note: nearly all actives have a fitted effect of over 50% in size; note: potency is the fitted concentration of half-maximal effect
Method in brief: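 Nonlytic real-time viability readout: viable cells convert prosubstrate to NanoLuc substrate, giving luminescence proportional to live cell number. HEK293, 600 cells/well, compound added after 5 h, continuous culture at 37 C.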

[2] = qHTS RealTime-Glo MT Cell Viability Assay in HepG2 cells - 8 hour (AID 1224873); note: nearly all actives have a fitted effect of over 55% in size; note: potency is the fitted concentration of half-maximal effect
Method in brief: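 HepG2 cells (600/well) mixed with RealTime-Glo MT reagent, settled 5 h at 37 C/5% CO2 before compound addition. Nonlytic NanoLuc luminescence from viable-cell prosubstrate reduction read repeatedly during 40 h treatment at 37 C.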

[3] = qHTS RealTime-Glo MT Cell Viability Assay in HEK293 cells - 40 hour (AID 1224874); details: RealTime-Glo luminescence; max response: active compounds read low; note: nearly all actives have a fitted effect of over 50% in size; note: potency is the fitted concentration of half-maximal effect
Method in brief: (§1)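 Tox21 screen in HEK293 using RealTime-Glo MT chemistry, with cells and reagent co-dispensed. Luminescence proportional to viable cell number was captured at intervals during 40 h compound exposure at 37 C.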

[4] = A CellTox Green Cytotoxicity Assay to monitor cytotoxicity in HEK293 cells - 24 hour (AID 1224875); note: nearly all actives have a fitted effect of over 45% in size; note: potency is the fitted concentration of half-maximal effect
Method in brief: (§2)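 Seeding of HEK293 cells together with cytotoxicity dye preceded a 5 h incubation at 37 C/5% CO2. Test compounds in DMSO were then added and fluorescence monitored across 40 h.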

[5] = A CellTox Green Cytotoxicity Assay to monitor cytotoxicity in HepG2 cells - 16 hour (AID 1224876); note: nearly all actives have a fitted effect of over 45% in size; note: potency is the fitted concentration of half-maximal effect
Method in brief: (§3)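 Nonlytic assay: viable cells exclude the dye, so fluorescence scales with cell death. HepG2 at 600 cells/well, compounds added after 5 h, signal read across 40 h.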

[6] = qHTS RealTime-Glo MT Cell Viability Assay in HepG2 cells - 32 hour (AID 1224877); note: nearly all actives have a fitted effect of over 55% in size; note: potency is the fitted concentration of half-maximal effect
Method in brief: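 Luminescence read-out: viable HepG2 cells reduce a prosubstrate to a NanoLuc substrate, giving a signal proportional to live cell number. Reads taken at 0, 8, 16, 24, 32 and 40 h of compound exposure at 37 C.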

[7] = A CellTox Green Cytotoxicity Assay to monitor cytotoxicity in HepG2 cells - 24 hour (AID 1224878); note: nearly all actives have a fitted effect of over 45% in size; note: potency is the fitted concentration of half-maximal effect
Method in brief: as §3

[8] = A CellTox Green Cytotoxicity Assay to monitor cytotoxicity in HepG2 cells - 40 hour (AID 1224879); note: nearly all actives have a fitted effect of over 40% in size; note: potency is the fitted concentration of half-maximal effect
Method in brief: as §3

[9] = qHTS RealTime-Glo MT Cell Viability Assay in HEK293 cells - 0 hour (AID 1224880); note: top concentration of the series differs between compounds; nearly all actives have a fitted effect of over 45% in size
Method in brief: as §1

[10] = A CellTox Green Cytotoxicity Assay to monitor cytotoxicity in HEK293 cells - 32 hour (AID 1224881); note: nearly all actives have a fitted effect of over 40% in size; note: potency is the fitted concentration of half-maximal effect
Method in brief: as §2
% is set by controls: 0 for no effect and ±100 for the full control effect.

N#CSCSc1nc2ccccc2s1
active: Potency [1] 15.5 µM | Potency [2] 49 µM | Potency [3] 19.5 µM | Potency [4] 11 µM | Potency [5] 54.9 µM | Potency [6] 30.9 µM | Potency [7] 43.6 µM | Potency [8] 21.9 µM | Potency [10] 12.3 µM
inactive: Potency [9]

COC(=O)CC(C)CCC=C(C)C (stereo not given)
inactive: Potency [1] | Potency [2] | max response [3] 7.75% | Potency [4] | Potency [5] | Potency [6] | Potency [7] | Potency [8] | Potency [9] | Potency [10]

COc1ccccc1C=O
inactive: Potency [1] | Potency [2] | max response [3] 3.17% | Potency [4] | Potency [5] | Potency [6] | Potency [7] | Potency [8] | Potency [9]

O=C1C=CC(=O)N1c1ccccc1
inactive: Potency [9]
active: Potency [1] 15.5 µM | Potency [2] 19.5 µM | Potency [3] 11 µM | Potency [4] 12.3 µM | Potency [5] 19.5 µM | Potency [6] 12.3 µM | Potency [7] 13.8 µM | Potency [8] 12.3 µM

C[Si](C)O[Si](C)C
inactive: Potency [1] | Potency [2] | max response [3] -8.35% | Potency [4] | Potency [5] | Potency [6] | Potency [7] | Potency [8] | Potency [9] | Potency [10]

OCCCCl
inactive: Potency [1] | Potency [2] | max response [3] 8.9% | Potency [4] | Potency [5] | Potency [6] | Potency [7] | Potency [8] | Potency [9] | Potency [10]

CCOC(=O)CN
inactive: Potency [1] | Potency [2] | max response [3] -0.943% | Potency [4] | Potency [5] | Potency [6] | Potency [7] | Potency [8] | Potency [9] | Potency [10]

CCCCN(C)C
inactive: Potency [1] | Potency [2] | max response [3] 1.09% | Potency [4] | Potency [5] | Potency [6] | Potency [7] | Potency [8] | Potency [9]

CN1[C@@H]2CC[C@@H]1CC(OC(=O)C(CO)c1ccccc1)C2 (stereo not given in full)
inactive: Potency [1] | Potency [2] | max response [3] -6.75% | Potency [4] | Potency [5] | Potency [6] | Potency [7] | Potency [8] | Potency [9]

COC(=O)[C@]1(C)CCC[C@@]2(C)[C@H]1CC=C1C=C(C(C)C)CC[C@@H]12
inactive: Potency [1] | Potency [2] | max response [3] -2.95% | Potency [6] | Potency [9]
active: Potency [4] 38.9 µM | Potency [5] 24.5 µM | Potency [7] 24.5 µM | Potency [8] 24.5 µM

C=CC(=O)OCCN(CC)CC
inactive: Potency [1] | Potency [2] | max response [3] 3.34% | Potency [4] | Potency [5] | Potency [6] | Potency [7] | Potency [8] | Potency [9] | Potency [10]

COc1ccc(C#N)cc1
inactive: Potency [1] | Potency [2] | max response [3] -13.1% | Potency [4] | Potency [5] | Potency [6] | Potency [7] | Potency [8] | Potency [9] | Potency [10]

O=CC1CC1
inactive: Potency [1] | Potency [2] | max response [3] 12% | Potency [4] | Potency [5] | Potency [6] | Potency [7] | Potency [8] | Potency [9] | Potency [10]

C=C(C)CCCC
inactive: Potency [1] | Potency [2] | max response [3] 3.81% | Potency [4] | Potency [5] | Potency [6] | Potency [7] | Potency [8] | Potency [9] | Potency [10]

CCCCCCCCCCCCCOP(=O)(O)O
inactive: Potency [1] | Potency [2] | max response [3] -0.341% | Potency [4] | Potency [5] | Potency [6] | Potency [7] | Potency [8] | Potency [9] | Potency [10]

CCCCCCCOC(=O)c1ccccc1C(=O)OCCCCCCC
inactive: Potency [1] | Potency [2] | max response [3] -16.7% | Potency [4] | Potency [5] | Potency [6] | Potency [7] | Potency [8] | Potency [9] | Potency [10]

CCCCCCCCC(C)=O
inactive: Potency [1] | Potency [2] | max response [3] 9.37% | Potency [4] | Potency [5] | Potency [6] | Potency [7] | Potency [8] | Potency [9] | Potency [10]

CCNc1nc(NC(C)CC)nc(OC)n1 (stereo not given)
inactive: Potency [1] | Potency [2] | max response [3] -18.1% | Potency [4] | Potency [5] | Potency [6] | Potency [7] | Potency [8] | Potency [9] | Potency [10]

Cc1cc(=O)[nH]c(=O)[nH]1
inactive: Potency [1] | Potency [2] | max response [3] -0.154% | Potency [4] | Potency [5] | Potency [6] | Potency [7] | Potency [8] | Potency [9] | Potency [10]

Cc1cccc(C)n1
inactive: Potency [1] | Potency [2] | max response [3] -0.971% | Potency [4] | Potency [5] | Potency [6] | Potency [7] | Potency [8] | Potency [9] | Potency [10]

CC(C)=CCCC(C)O (stereo not given)
inactive: Potency [1] | Potency [2] | max response [3] 0.513% | Potency [4] | Potency [5] | Potency [6] | Potency [7] | Potency [8] | Potency [9] | Potency [10]

CCC1(c2cnc[nH]2)Cc2ccccc2C1
inactive: Potency [1] | Potency [2] | max response [3] -4.11% | Potency [4] | Potency [5] | Potency [6] | Potency [7] | Potency [8] | Potency [9] | Potency [10]

— PubChem BioAssay (Tox21)
